Compounds without any hit were thinned out: in the full panel of roughly 83,000, 20% have a hit.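 Plates (96-well) were seeded with cells, treated with compound at one concentration, and incubated for 48 hours before percent growth was determined.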 Active and inactive are the calls of the source. The calls were made as follows: active = growth percent below 10; inactive = the rest.
Experiments:
Assay in all cases: NCI-60 one-dose screen, 48 h (100 = growth as untreated, 0 = no growth, -100 = all killed)
[1] = tested on: HCT-15 colon; details: 10 µM unless noted
[2] = tested on: HT29 colon; details: 10 µM unless noted
[3] = tested on: SNB-75 CNS; details: 10 µM unless noted
[4] = tested on: SNB-19 CNS; details: 10 µM unless noted
[5] = tested on: U251 CNS; details: 10 µM unless noted
[6] = tested on: PC-3 prostate; details: 10 µM unless noted
[7] = tested on: SK-MEL-5 melanoma; details: 10 µM unless noted
[8] = tested on: UACC-62 melanoma; details: 10 µM unless noted
[9] = tested on: LOX IMVI melanoma; details: 10 µM
[10] = tested on: SK-MEL-28 melanoma; details: 10 µM unless noted
[11] = tested on: SK-MEL-2 melanoma; details: 10 µM unless noted
[12] = tested on: EKVX NSCLC; details: 10 µM unless noted
[13] = tested on: SN12C renal; details: 10 µM unless noted
[14] = tested on: UO-31 renal; details: 10 µM unless noted
[15] = tested on: TK-10 renal; details: 10 µM unless noted
[16] = tested on: ACHN renal; details: 10 µM unless noted
[17] = tested on: CAKI-1 renal; details: 10 µM unless noted
[18] = tested on: A498 renal; details: 10 µM unless noted
[19] = tested on: CCRF-CEM leukemia; details: 10 µM unless noted
[20] = tested on: MOLT-4 leukemia; details: 10 µM unless noted

Measured: growth

O=C(c1ccccc1O)N1CCCC1
inactive: [1] 99.2% | [2] 93% | [3] 88% | [4] 97.2% | [5] 89.8% | [6] 84.4% | [7] 105% | [8] 100% | [9] 99.7% | [10] 98.5% | [11] 92.9% | [12] 97.5% | [13] 102% | [14] 91.9% | [15] 96.5% | [16] 94.4% | [17] 94.8% | [18] 91.9% | [19] 100% | [20] 98.6%

COc1cc(N)c2ncccc2c1Cl
inactive: [1] 90.5% | [2] 91.1% | [3] 99.8% | [4] 98.8% | [5] 101% | [6] 93.3% | [7] 96.4% | [8] 86.7% | [9] 104% | [10] 121% | [11] 96.7% | [12] 84.3% | [13] 91.5% | [14] 78.4% | [15] 93.6% | [16] 91.2% | [17] 95.8%

CCCCN(C(=O)CC)c1ccccc1
active: [19] -8.28%
inactive: [1] 108% | [2] 100% | [3] 89.8% | [4] 99.9% | [5] 97.6% | [6] 103% | [7] 100% | [8] 99.2% | [9] 97.4% | [10] 104% | [11] 108% | [12] 97% | [13] 99.3% | [14] 86.7% | [15] 97.2% | [16] 103% | [17] 101% | [18] 83.3%

O=S(Cc1ccccc1)/C(=C/NC(=S)Nc1cc(Cl)ccc1Cl)c1ccccc1 (stereo not given)
inactive: [1] 107% | [2] 97.4% | [3] 89.9% | [4] 104% | [5] 101% | [6] 94.1% | [7] 102% | [8] 98.6% | [9] 94.3% | [10] 109% | [11] 101% | [12] 99.3% | [13] 98.5% | [14] 83.9% | [15] 107% | [16] 99.9% | [17] 97.1% | [18] 101% | [19] 99.6%

CSc1cnc2ccccc2n1
inactive: [1] 104% | [2] 83.2% | [3] 107% | [4] 99.5% | [5] 94.1% | [6] 89.6% | [7] 105% | [8] 97.1% | [9] 96.4% | [10] 110% | [11] 86% | [12] 103% | [13] 94.4% | [14] 78.4% | [15] 94.1% | [16] 107% | [17] 97% | [18] 105% | [19] 113% | [20] 107%

O=C(O)C1CSC(c2ccccc2)N1 (stereo not given)
inactive: [1] 90.5% | [2] 91.7% | [3] 96.7% | [4] 96.5% | [5] 105% | [6] 92.6% | [7] 101% | [8] 93% | [9] 102% | [10] 99.6% | [11] 89.2% | [12] 99.1% | [13] 93.2% | [14] 91.6% | [15] 95.6% | [16] 94.4% | [17] 105% | [18] 81% | [19] 121% | [20] 115%

CCN(CC)c1ccc2nc3ccc(N=Nc4ccc(N(C)C)cc4)cc3[n+](-c3ccccc3)c2c1
active: [1] -10.3% | [2] -31.8% | [3] -98.9% | [5] -52% | [6] 6.24% | [7] -97.4% | [8] -59.1% | [9] -91.9% | [10] -36.1% | [11] -37.1% | [12] -75.2% | [13] -49.5% | [14] -55.1% | [15] 5.74% | [16] -79.4% | [17] -27.8% | [18] -25.1% | [19] -21% | [20] -20.1%
inactive: [4] 40.3%

CCCCCCCCCCCCCCCCCCSC(=N)N
inactive: [1] 66.6% | [2] 28.4% | [3] 88.6% | [4] 89.2% | [5] 72.3% | [6] 65% | [7] 98.3% | [8] 77.6% | [9] 52.7% | [10] 93.5% | [11] 97.6% | [12] 88.3% | [13] 65.6% | [14] 43.2% | [15] 65.5% | [16] 69.9% | [17] 79.4% | [18] 84.7%

C=C(OC(C)=O)c1ccccc1
inactive: [1] 114% | [2] 98.4% | [3] 98% | [4] 106% | [5] 89.8% | [6] 79.4% | [7] 101% | [8] 97% | [9] 94.4% | [10] 118% | [11] 96.9% | [12] 111% | [13] 96% | [14] 101% | [15] 100% | [16] 115% | [17] 100% | [18] 95.3% | [19] 83.5%

Cc1cc(C(=O)NN)c(C#N)c(=O)[nH]1
inactive: [1] 105% | [2] 124% | [3] 84.6% | [4] 95.3% | [5] 104% | [6] 91.1% | [7] 95.7% | [8] 89.8% | [9] 97.7% | [10] 91.8% | [11] 100% | [12] 109% | [13] 88.4% | [14] 88.3% | [15] 115% | [16] 105% | [17] 96.8% | [18] 95.7% | [19] 95.9% | [20] 111%

CC(=O)NC(CCC(=O)c1ccccc1)C(=O)O (stereo not given)
inactive: [1] 104% | [2] 93.6% | [3] 90% | [4] 101% | [5] 87.6% | [6] 80.2% | [7] 97% | [8] 97.4% | [9] 100% | [10] 105% | [11] 104% | [12] 99.2% | [13] 98.5% | [14] 98.5% | [15] 93.8% | [16] 108% | [17] 102% | [18] 99.4% | [19] 103%

Oc1cc(O)c2c(c1)O[C@H](c1ccc(O)c(O)c1)[C@@H](O)C2
inactive: [1] 100% | [2] 97.5% | [3] 83.6% | [4] 101% | [5] 97.9% | [6] 93.3% | [7] 104% | [8] 106% | [9] 100% | [10] 110% | [11] 106% | [12] 99.4% | [13] 102% | [14] 89.5% | [15] 106% | [16] 98% | [17] 99.4% | [18] 120% | [19] 94.4%

O=c1n(CC2CO2)c(=O)n(CC2CO2)n1CC1CO1 (stereo not given)
inactive: [1] 60.5% | [2] 69.5% | [3] 79.5% | [4] 62.4% | [5] 54.3% | [6] 70% | [7] 67.1% | [8] 54.1% | [9] 52.1% | [10] 93% | [11] 41.1% | [12] 97.4% | [13] 69.7% | [14] 51% | [15] 74.2% | [16] 22.3% | [17] 28.6% | [18] 85.2% | [19] 37.5% | [20] 19.2%

CCCCCC/C=C\CCCCCCCCCc1cc(O)cc(OC)c1O
active: [1] 3.68% | [2] 8.67% | [3] 6.11% | [6] 1.77% | [7] -29% | [8] 6.32% | [9] -86.3% | [11] -25.5% | [13] 8.94% | [14] -19.1% | [17] -29.1% | [18] -18.5% | [19] -0.181% | [20] 2.69%
inactive: [4] 24% | [5] 10.2% | [10] 24% | [12] 14.5% | [15] 24.3% | [16] 12.7%

NC(=S)N/N=C/c1ccc(OC(=O)COc2ccccc2)cn1
inactive: [1] 76.8% | [2] 84.1% | [3] 59.3% | [4] 74.9% | [5] 42.3% | [6] 63.9% | [7] 38.4% | [8] 13.9% | [9] 19.1% | [10] 83% | [11] 69.3% | [12] 109% | [13] 34.7% | [14] 24.5% | [15] 74.7% | [18] 70.5% | [19] 18.9% | [20] 22.3%
active: [16] 8.03% | [17] 3.88%

CC(=O)CSc1ncnc2nc[nH]c12
inactive: [1] 96.1% | [2] 104% | [3] 89.3% | [4] 99.7% | [5] 101% | [6] 92.5% | [7] 95.8% | [8] 74.6% | [9] 42.2% | [10] 82.3% | [11] 95% | [12] 95.4% | [13] 96.9% | [14] 88.1% | [15] 88.8% | [16] 93% | [17] 80.9% | [18] 66.1% | [19] 89.3% | [20] 87.4%

CC1=CC(=Nc2ccc(N(C)C)cc2)C=C(C)C1=O
inactive: [1] 85.7% | [2] 98.6% | [3] 75.8% | [4] 106% | [5] 92.7% | [6] 69.9% | [7] 74% | [8] 37.7% | [9] 46.4% | [10] 96.8% | [11] 110% | [12] 93% | [13] 97.3% | [14] 62.3% | [15] 133% | [16] 77.3% | [17] 91.2% | [18] 76.8% | [19] 76.1% | [20] 87.6%
